# Results from PubChem BioAssay AID463173 (ICCB-Longwood Screening Facility, Harvard Medical School, 2010).
# The whole screen tested about 52,000 compounds, of which about 1,700 (3.3%) were called active. The sample as a whole holds a higher share of actives than the screen did. A number with no mark means an inactive call. Cut-off read from the data, not from the text of the source: active = survival mostly below about 52% (no sharp cut-off); inactive = mostly above about 56%.
# System: Wild type
# Experiment: growth inhibition of S. aureus wild type versus tarO mutant, primary screen, teichoic acid synthesis inhibitors, RN4220, OD600 (AID 463173)
# Settings: S. aureus RN4220 wild type/DeltatarO growth, OD600, 18 h, hits give low values, screened at 18.75 µg/mL (by protocol)
row,SMILES,survival
1,Cc1nonc1C(=O)NCC(=O)O,91%
2,Cc1ccc(C(=O)Nc2sc3c(c2C(=O)NCc2ccco2)CCC(C(C)(C)C)C3)cc1 (stereo unspecified),70%
3,Cc1ccc(Nc2sc(C(=O)c3ccccc3)c(N)c2C(=O)NC(C)C)cc1,78%
4,O=C(c1ccccc1)N1CCC(c2nc3c(nnn3Cc3ccccc3)c(=O)[nH]2)CC1,0% (active)
5,Cc1ccc(NC(=O)c2nc(S(=O)(=O)Cc3cccc(C)c3)ncc2Cl)cc1,-1% (active)
6,CC(=O)Nc1ccc(NS(=O)(=O)c2c(C(=O)N3CCC(C)CC3)c(C)n(C)c2C)cc1,-3% (active)
7,CC1=C(C#N)C(NC(=O)c2ccccc2Cl)(C(F)(F)F)C(=O)N1 (stereo unspecified),139%
8,CC1CCN(S(=O)(=O)c2ccc3nc(N4CCN(c5ccc(F)cc5)CC4)ccc3c2)CC1,92%
9,CC1CCN(C(=O)Cn2c(SCC(=O)Nc3ccc(F)cc3)nc3ccccc32)CC1,70%
10,O=C(NCc1ccc2c(c1)CCN2C(=O)c1ccccc1)c1cc2ccccc2[nH]1,1% (active)
11,Cc1nc2ccc(S(=O)(=O)N(CC(=O)Nc3ccc(F)cc3F)Cc3ccccc3)cc2s1,88%
12,Cc1cccc(Nc2nc(-c3ccccc3)c3cc(C)ccc3n2)c1,11% (active)
13,Cc1ccc(NC(=O)c2c(NC(=O)Cc3ccccc3)sc3c2CCCC3)cc1,49%
14,COc1ccccc1CNC(=O)c1cc2c(s1)-c1ccccc1OC2,92%
15,COc1ccc(OC)c(S(=O)(=O)NCCc2csc(-c3cccc(F)c3)n2)c1,135%
16,CC1Cc2ccccc2N1C(=O)c1nc2ccccc2s1 (stereo unspecified),113%
17,O=C(COc1ccccc1)NS(=O)(=O)c1ccc(N=NN2CCOCC2)cc1,105%
18,C=Cc1ccc(Cn2c(C(=O)O)c(CNCCc3ccccc3)c3ccc(C)cc32)cc1,69%
19,Cc1ccccc1OCC(=O)Nc1ccc(-c2nc3ncccc3o2)cc1,69%
20,O=C(NCc1cccc(Cl)c1)c1cc2ccc3cccnc3c2[nH]1,82%
21,Cc1ccc(NC(=O)CN2C(=O)C3(SCC(=O)N3c3ccc(F)c(F)c3)c3ccccc32)c(C)c1 (stereo unspecified),69%
22,c1ccc(C(c2nnnn2C2CCCC2)N2CCN(c3ccccc3)CC2)cc1 (stereo unspecified),108%
23,Cc1ccc(OCCn2c(CNc3ccccc3C)nc3ccccc32)cc1,57%

row,SMILES,survival
1,CCC1Oc2ccccc2N(CC(=O)NCc2ccc(C)cc2)C1=O (stereo unspecified),77%
2,CCCN(C(=O)C(C)C)c1nnc(-c2cc(OC)c(OC)c(OC)c2)s1,120%
3,Cc1ccc(C)n1-c1nnc(N2CCCC(C(=O)NCc3cccc(F)c3)C2)s1 (stereo unspecified),81%
4,COc1ccc(N2CCN(C(=O)CCS(=O)(=O)c3cc4c(cc3Cl)NC(=O)CO4)CC2)cc1,85%
5,O=C(O)CCSc1nnnn1-c1ccccc1,114%
6,CCc1ccc(NC(=O)CSc2nc3c(sc4ccccc43)c(=O)n2CCN(CC)CC)cc1,73%
7,CCOC(=O)c1cnc2ccc(Cl)cc2c1Nc1ccc(OCC)cc1,-3% (active)
8,CC(C)N(C(=O)CSc1nc2ccc(Cl)cc2[nH]1)c1ccccc1,81%
9,CCOC(=O)CSc1nc2sc3c(c2c(=O)n1-c1ccccc1)CCC(C(C)(C)C)C3 (stereo unspecified),70%
10,COC(=O)c1ccccc1NC(=O)CSc1nc2ccsc2c(=O)n1CCC(C)C,78%
11,CC(C)c1ccc(OC(=O)c2cc(-c3ccc4c(c3)OCCO4)on2)cc1,46%
12,Cn1c(=O)c(=O)n(C)c2cc(NS(=O)(=O)c3ccc(Br)cc3)c(Cl)cc21,65%
13,CCN(CCCNC(=O)CN1N=C(c2ccccc2)CCC1=O)c1cccc(C)c1,136%
14,Cn1c(=O)c2c(-c3ccccc3)n3c(c2n(C)c1=O)C(c1cc(Cl)ccc1O)Nc1ccccc1-3 (stereo unspecified),-9% (active)
15,Cc1ccc(NC(=O)c2oc3ccc(S(=O)(=O)N4CCC5(CC4)OCCO5)cc3c2C)c(C)c1,143%
16,COc1cccc(-c2nc3c(c(SCc4ccccc4)n2)Cc2c(CO)cnc(C)c2O3)c1,101%
17,COc1cccc(CNC(=O)c2ccc3c(c2)c(C)c(C)n3Cc2ccccc2)c1,72%
18,COc1ccc(OC)c(NC(=O)c2cc(=O)c3c(C)cc(C)cc3o2)c1,87%
19,CCCc1ccc(OCc2ccc(C(=O)Nc3ccccc3C(=O)OC)o2)cc1,3% (active)
20,COc1ccc(NCc2cccn2-c2nnc(N3CCCCCC3)s2)cc1,78%
21,CC(=O)N1CCCc2cc(S(=O)(=O)N(Cc3ccccc3)C(C)C)ccc21,73%
22,O=C(Nc1ccccc1C(=O)OCc1cc(=O)n2c3c(sc2n1)CCCC3)c1cccc(Cl)c1,73%
23,COc1ccccc1/C=C/c1nc2ccccc2n1C(C)C,2% (active)

row,SMILES,survival
1,CCc1nnc(SCc2nc(-c3ccc(OC)cc3)oc2C)c2cc3sccc3n12,86%
2,Cc1cc(C)cc(-n2ccnc(NCCc3ccccc3)c2=O)c1,75%
3,CCCCCCC1CCC(C(=O)NC(C(=O)O)C(C)C)CC1 (stereo unspecified),59%
4,Cc1nn(C(C)(C)C)c(OC(=O)c2c(F)cccc2F)c1Sc1ccccc1,117%
5,CCOc1cc(CNC(=O)C(NS(=O)(=O)c2cccs2)C(C)C)cc(OCC)c1OCC (stereo unspecified),65%
6,Cc1cc(NCCN(C)C)c2ccccc2n1,106%
7,Fc1ccc(Br)cc1C1C=C(c2ccc(Br)cc2)Nc2nnnn21 (stereo unspecified),81%
8,CC1CCN(C(=O)c2c(NC(=O)c3ccccc3Cl)sc3c2CCC(C(C)(C)C)C3)CC1 (stereo unspecified),2% (active)
9,Cc1ccc(CN2CCC(CNC(=O)Nc3ccc(Cl)cc3)C2)cc1 (stereo unspecified),53%
10,COc1ccc(-c2nc(-c3ccccc3)c(-c3ccc(O)cc3)[nH]2)cc1,3% (active)
11,Cc1ccc(S(=O)(=O)c2nc(-c3cccs3)oc2N2CCC(C)CC2)cc1,-10% (active)
12,COc1ccc(CCNC(=O)c2ccc3c(c2)N(Cc2ccc(Cl)cc2)C(=O)c2ccccc2S3)cc1OC,55%
13,COc1ccc(C)cc1NC(=O)CN1C(=O)CCc2cc(S(=O)(=O)N3CCOCC3)ccc21,128%
14,CN(C(=O)c1c2c(nc3ccccc13)C(=O)N(C1CCCCC1)C2)c1ccc(F)cc1,-3% (active)
15,Cc1ccc(NC(=O)C2C3C=CC4(O3)C2C(=O)N(c2ccccc2F)C4C(=O)NC2CCCC2)cc1 (stereo unspecified),84%
16,CCOc1ccccc1N(CC)C(=O)c1cc2ccc3cccnc3c2[nH]1,74%
17,COc1cc(NC(=O)C2CCN(c3cnc4ccccc4n3)CC2)cc(OC)c1OC,-6% (active)
18,Cc1cccc(N2CCN(S(=O)(=O)c3ccc(F)c(C(=O)Nc4ccc(C(C)C)cc4)c3)CC2)c1C,75%
19,O=C(c1cnc2c(c1)COc1ccccc1-2)c1ccccc1O,5% (active)
20,O=C(/C=C/c1ccc(Cl)cc1)Nc1nc(-c2cccs2)ns1,75%
21,Cc1ccc(S(=O)(=O)N2CCN(Cc3cc(=O)n4nc(-c5ccccc5Cl)sc4n3)CC2)cc1,64%
22,Cc1cccc(NC(=O)c2c(C)oc3ncn(CC(C)C)c(=O)c23)n1,71%
23,CC(=O)Nc1ccc(NS(=O)(=O)c2c(C(=O)N3CCCCCC3)c(C)n(C)c2C)cc1,65%

row,SMILES,survival
1,Cc1cc(C)cc(NC(=O)N2CCN(C(=O)c3nsc4ccccc34)CC2)c1,78%
2,COc1ccc(CNC(=O)CSc2n[nH]c(-c3ccc(OC)cc3)n2)cc1,-6% (active)
3,Cc1ccc(C)c(NC(=O)Cn2c(=O)n(CC3CCCO3)c(=O)c3ccccc32)c1 (stereo unspecified),119%
4,O=C(Cn1c(=O)nc(-c2ccccc2)c2ccccc21)NCc1ccc(F)cc1,68%
5,COc1cc(NC(=O)CSc2nc3ccccc3nc2Cc2ccccc2OC)cc(OC)c1,66%
6,COc1ccc(NC(c2ccc(F)cc2)c2nnc(-c3ccccc3Cl)o2)cc1Cl (stereo unspecified),88%
7,CCCN(CCC)CC(O)Cn1cc(/C=C/C(=O)c2ccc(OC)cc2)c2ccccc21 (stereo unspecified),1% (active)
8,Cc1cc(S(=O)(=O)Nc2cc3c(cc2N2CCOCC2)n(C)c(=O)n3C)ccc1F,82%
9,O=C(CCN1CCOCC1)N1N=C(c2ccccc2)CC1c1ccco1 (stereo unspecified),104%
10,Cc1ccc(C(=O)Nc2cccc(C(=O)OCc3cc(=O)n4nc(C5CC5)sc4n3)c2)cc1,55%
11,COc1ccc(C2C(C(N)=O)=C(C)Nc3nc(CCCO)nn32)c(OC)c1 (stereo unspecified),62%
12,Cc1cc(C)cc(NC(c2nnc(-c3cccc(F)c3)o2)c2ccc(F)cc2Cl)c1 (stereo unspecified),37%
13,CCOC(=O)c1c(NC(=O)/C=C/c2ccc(OCC)cc2)sc2c1CCC2,139%
14,Cc1ccc(Cl)cc1NC(=O)COCc1cc(-c2ccco2)on1,77%
15,COc1ccc(Cn2ccc3nc(C)c(C(=O)Nc4ccc(F)cc4)cc3c2=O)cc1,-3% (active)
16,COc1ccc(-n2c(=O)c3sc4ccccc4c3n(Cc3ccccc3)c2=O)cc1,81%
17,Cn1cccc1-c1cc2n(n1)CCC(=O)N2CC(=O)Nc1ccc(F)cc1Cl,63%
18,COc1ccc(-n2c(SC)nc3sc4c(c3c2=O)CCN(C(C)=O)C4)cc1,126%
19,CCOC(=O)CSc1ncnc2sc3c(c12)CCC3,100%
20,O=C(Nc1cccc(C(F)(F)F)c1)c1cc(-c2ccc(Cl)cc2)on1,83%
21,CCc1cccc(NC(=O)CNS(=O)(=O)c2ccc3nc(C)sc3c2)c1,72%
22,Cc1ccc2c(c1)NC(=O)C(CC(=O)Nc1cc(Cl)ccc1C)O2 (stereo unspecified),77%
